# Results published in PubChem BioAssay (NCATS).
# Records with an inconclusive call do not appear. Where a call stands in place of a potency, no number is given. A number with no mark means an inactive call. Activity calls are given as the source filed them. The call rests on the fitted dose curve; in most records, active means well fitted curve in the direction sought with a large enough effect; inconclusive means small, poorly fitted or top-dose-only effect, or another doubt; inactive means no such curve, though single readings can be large; an effect the other way counts as inactive or inconclusive.
# Tests used:
# [1] = Tertiary RLuc qRT-PCR qHTS assay for Zika virus inhibitors (AID 1347169); further: nearly all actives have a fitted effect of over 55% in size; further: potency means the concentration at half of the fitted maximal effect; on activity change, negative = inhibition: top concentration of the series differs between compounds
# Outline: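 Inhibition of ZIKV-RLuc replication in Vero cells, read as Renilla luminescence 1-1.5 hrs after live-cell substrate addition, following 48-72 hrs infection at MOI 1-2 in presence of compound.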
# [2] = HepG2 cells viability qHTS for Zika virus inhibitors (AID 1347168)
# Outline: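 To flag cytotoxic protease inhibitors, viability is measured by ATP-dependent luminescence (CellTiter Glo) after cells attached overnight receive compound for 24 to 48 hours in DMEM with 4% FBS.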
# [3] = OV-KATE Cancer Cell Toxicity qHTS against the NCATS CANVASS Library (AID 1347345); conditions: OV-KATE cells viability, CellTiter-Glo luminescence, 72 h; further: potency means the concentration at half of the fitted maximal effect
# Description: Natural products and their derivatives continue to be wellsprings of nascent therapeutic potential. However, many laboratories have limited resources for biological evaluation, leaving their previously isolated or synthesized compounds largely or completely untested. To address this issue, the Canvass library of natural products was assembled (https://tripod.nih.gov/canvass), in collaboration with academic and industry researchers, for quantitative high-throughput screening (qHTS) across a diverse set of cell-based and biochemical assays. The pure (>85% purity by liquid chromatography/mass spectrometry [LC/MS]) Canvass library of 346 natural products were submitted by 45 academic laboratories and companies around the world. […] The library was formatted into 1536-well plates and evaluated in 50 qHTS (in an 11-pnt concentration series) bioassays with broad scope of disease-relevant mechanisms. The resulting data set from 50 different assays was then systematically analyzed to identify overall trends and specific natural products with interesting biological activities. […]
# Cancer Cell Toxicity protocol for cell lines COV-362, OV-KATE, OV-SAHO, UWB1.289, UWB1.289-WTBRCA1, HEK-293, HPAF-II, Panc-1005, SW1088, or U-118MG. […] Luminescence signal was acquired via the ViewLux plate reader (PerkinElmer) using a clear filter, 2 second exposure and 2x binning settings.
# [4] = HPAF-II Cancer Cell Toxicity qHTS against the NCATS CANVASS Library (AID 1347346); conditions: HPAF-II viability, CellTiter-Glo ATP luminescence, 72 h; further: potency means the concentration at half of the fitted maximal effect; nearly all actives have a fitted effect of over 55% in size
# Outline: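 Cytotoxicity read-out was CellTiter-Glo luminescence after 72 h at 37 degrees C exposure of HPAF-II cells (1000/well) to compounds in an 11-point titration.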
# [5] = UWB1.289 Cancer Cell Toxicity qHTS against the NCATS CANVASS Library (AID 1347347); conditions: UWB1.289 viability, CellTiter-Glo luminescence, 72 h; further: potency means the concentration at half of the fitted maximal effect; nearly all actives have a fitted effect of over 60% in size
# Outline: (§1)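 Viability was assessed by adding CellTiter-Glo reagent to treated cultures and reading luminescence after 15min at room temperature. Treatment lasted 72 h at 37 degrees C/5% CO2, using an 11-point series on 1000 cells/well.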
# [6] = OV-SAHO Cancer Cell Toxicity qHTS against the NCATS CANVASS Library (AID 1347348); conditions: OV-SAHO viability, CellTiter-Glo luminescence, 72 h; further: potency means the concentration at half of the fitted maximal effect; nearly all actives have a fitted effect of over 55% in size
# Outline: as §1
# [7] = Panc-1005 Cancer Cell Toxicity qHTS against the NCATS CANVASS Library (AID 1347349); conditions: Panc-1005 viability, CellTiter-Glo luminescence, 72 h; further: potency means the concentration at half of the fitted maximal effect; nearly all actives have a fitted effect of over 60% in size
# Outline: as §1
# [8] = SW1088 Cancer Cell Toxicity qHTS against the NCATS CANVASS Library (AID 1347350); conditions: SW1088 viability, CellTiter-Glo luminescence, 72 h; further: potency means the concentration at half of the fitted maximal effect; nearly all actives have a fitted effect of over 75% in size
# Outline: as §1
# [9] = U-118MG Cancer Cell Toxicity qHTS against the NCATS CANVASS Library (AID 1347351); conditions: U-118MG viability, CellTiter-Glo luminescence, 72 h; further: potency means the concentration at half of the fitted maximal effect
# Outline: as §1
# [10] = COV-362 Cancer Cell Toxicity qHTS against the NCATS CANVASS Library (AID 1347352); conditions: COV-362 viability, CellTiter-Glo luminescence, 72 h; further: potency means the concentration at half of the fitted maximal effect
# Outline: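 Toxicity was measured as CellTiter-Glo luminescence after 72 h exposure to an 11-point compound series. Compound was added to 1000 cells/well 4 h after seeding.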
smiles,measurement,setting,value
O=C(Nc1ccc(/C=C/c2ccc(NC(=O)c3cc(S(=O)(=O)O)c4cccnc4c3O)cc2S(=O)(=O)O)c(S(=O)(=O)O)c1)c1cc(S(=O)(=O)O)c2cccnc2c1O,"activity change, negative = inhibition",[1],59.5% [at 5.25 µM]
COc1ccc(CCO[C@@H]2O[C@H](CO[C@H]3OC[C@](O)(CO)[C@H]3O)[C@@H](OC(=O)/C=C/c3ccc(O)c(O)c3)[C@H](O[C@@H]3O[C@@H](C)[C@H](O)[C@@H](O)[C@H]3O)[C@H]2O)cc1OC,Potency,[1],inactive
Cc1cc(C)c2c(c1)C(N(Cc1cc(C(F)(F)F)cc(C(F)(F)F)c1)c1nnn(C)n1)CCCN2CC1CCC(C(=O)O)CC1 (stereo not drawn),outcome,[2],inactive
same,Potency,[1],16.5 µM (active)
C[C@H]1CO[C@@H]2Cn3cc(C(=O)NCc4ccc(F)cc4F)c(=O)c(O)c3C(=O)N12,Potency,[1],inactive
CC(C)C[C@H](C(=O)O)c1cc(-c2ccc(C(F)(F)F)cc2)cc(-c2ccc(C(F)(F)F)cc2)c1,outcome,[2],inactive
same,Potency,[1],9.3 µM (active)
N#Cc1ccc(N2N=C3c4ccc(C(=O)O)cc4CC[C@@H]3[C@@H]2C2CCCC2)cc1Cl,outcome,[2],inactive
same,Potency,[1],14.7 µM (active)
C=C1/C(=C/C=C2\CCC[C@]3(C)[C@@H]([C@H](C)/C=C/[C@@H](C)C(C)C)CC[C@@H]23)C[C@@H](O)C[C@@H]1O,Potency,[1],3.3 µM (active)
O=C(O)c1ccc(S(=O)(=O)N(Cc2ccc(OC(F)(F)F)cc2)c2ncc(C(F)(F)F)cc2Cl)cc1,outcome,[2],inactive
same,Potency,[1],18.6 µM (active)
O=C(Nc1ccc(-c2ccc(Cl)c(Cl)c2)cc1)C1=C(O)c2ccccc2S(=O)(=O)N1,outcome,[2],inactive
same,Potency,[1],26.2 µM (active)
CC(C)(C)Sc1c(CC(C)(C)C(=O)O)n(Cc2ccc(Cl)cc2)c2ccc(OCc3ccc4ccccc4n3)cc12,outcome,[2],inactive
same,Potency,[1],11.7 µM (active)
COc1cc(C(=O)O)ccc1NC(=O)C1NC(CC(C)(C)C)C(C#N)(c2ccc(Cl)cc2F)C1c1cccc(Cl)c1F (stereo not drawn),Potency,[1],9.3 µM (active)
Cc1noc(-c2ccc(-c3ccc(CC(=O)O)cc3)cc2)c1NC(=O)O[C@H](C)c1ccccc1Cl,outcome,[2],inactive
same,Potency,[1],14.7 µM (active)
CCCCCc1ccc(/C=C/C(=O)Nc2cc(Cl)ccc2C(=O)O)cc1,outcome,[2],inactive
CC(O)(C(=O)O)C1CCC2(C)C1CCC1(C)C2CCC2C3(C)CCC(O)C(C)(COC4OC(CO)C(O)C(O)C4O)C3CCC21C (stereo not drawn),outcome,[2],inactive
same,Potency,[1],inactive
CCC(C)/C=C(C)/C=C/C1=CC2=CC(=O)C3(C)OC(C)(O)C(C(=O)OC)C3C2=CO1 (stereo not drawn),Potency,[1],inactive
O=C(O)c1ccc(N2C(=O)/C(=C/c3ccc(-c4ccc([N+](=O)[O-])cc4)o3)C=C2c2ccccc2)cc1,outcome,[2],inactive
O=C(O)c1cccc(-c2ccc(-c3cn(C(=O)N4CCCCC4Cc4ccccc4)nn3)cc2)c1 (stereo not drawn),outcome,[2],inactive
same,Potency,[1],2.62 µM (active)
COc1ccc2cc(-c3cc(-c4cc(Cl)cc(Cl)c4)nn3C(C)c3ccc(C(=O)NCCC(=O)O)cc3)ccc2c1 (stereo not drawn),Potency,[1],inactive
CCC(CC)(NC(=O)C(C)C)C(=O)N[C@@H](CCCN=C(N)N)C(=O)NC1(C(=O)NC(c2ccc(F)cc2)c2ccc(F)cc2)CCCC1,outcome,[2],inactive
same,Potency,[1],inactive
CCCCCCCOc1cc2c(cc1/C(C)=C/c1ccc(C(=O)O)cc1)C(C)(C)CCS2(=O)=O,outcome,[2],inactive
same,Potency,[1],2.94 µM (active)
CC#C[C@@H](CC(=O)O)c1ccc(OCc2cccc(-c3ccc(C(F)(F)F)cc3)c2)cc1,outcome,[2],inactive
CC#C[C@@H](CC(=O)O)c1ccc(OCc2ccc(CN3CCC4(C=Cc5ccccc54)CC3)s2)cc1,outcome,[2],inactive
O=S(=O)(Nc1cc(Cl)c(Oc2cnc3ccccc3c2)c(Cl)c1)c1ccc(Cl)cc1Cl,outcome,[2],inactive
same,Potency,[1],9.3 µM (active)
CC(C)CC(=O)c1c(O)cc2c(c1O)C(CC(C)C)C1=C(O2)C(C)(C)C(=O)C(C)(C)C1=O (stereo not drawn),Potency,[3],18.8 µM (active)
same,Potency,[4],13.3 µM (active)
same,Potency,[5],13.3 µM (active)
same,Potency,[6],11.8 µM (active)
same,Potency,[7],14.9 µM (active)
same,Potency,[8],7.49 µM (active)
same,Potency,[9],10.6 µM (active)
same,Potency,[10],13.3 µM (active)
C=C1C(=O)O[C@H]2CC(=C)[C@H]3CC[C@@](C)(O)[C@@H]3CC12 (stereo partly drawn),Potency,[1],inactive
COc1ccc2nccc(C(=O)CC[C@@H]3CCN(CC#Cc4cc(F)cc(F)c4F)C[C@@H]3C(=O)O)c2c1,Potency,[1],inactive
O=C(O)c1cc(N(Cc2ccc(C3CCCCC3)cc2)C(=O)c2ccc(Oc3ccccc3)cc2)ccc1O,outcome,[2],inactive
COc1ccc(-c2ccccc2)cc1NS(=O)(=O)c1cc(Cl)cc(Cl)c1O,outcome,[2],inactive
CC1=C(C(=O)OC2CCCCC2)C(c2ccc([N+](=O)[O-])cc2)C2=C(CC(C)(C)CC2=O)N1 (stereo not drawn),Potency,[1],inactive
